Our source for the binding signal values is paper PMC13541613, “GHT-SELEX demonstrates unexpectedly high intrinsic sequence specificity and complex DNA binding of many human transcription factors”.

Common to all, as to experiment: HT-SELEX; 20 mM HEPES pH 7, 140 mM KCl, 5 mM NaCl, 1 mM K2HPO4, 2 mM MgSO4, 100 uM EGTA, ZnSO4, 0.1% Tween20; room temperature, 1 h; high values mean tight binding
Common to all, as to conditions: protein: ivt; tags: eGFP (N-terminal); dsDNA, one strand shown

One assay deals with ZNF721 full-length (Homo sapiens, UniProt Q8TF20-2 1-923). The method in brief:
(§1)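 The binding signal is a relative k-mer count in selected reads, and higher values mean tighter binding. To obtain these reads, bead-bound tagged transcription factor (full-length or DNA-binding-domain fragment, produced in HEK293 lysate or cell-free extract) was mixed with a randomized 40-base DNA library for 1 h at room temperature in low-stringency HEPES/KCl buffer with Tween20. Bound DNA was recovered by washing and heat elution, PCR-amplified through successive cycles and sequenced on Illumina (~3 million 60 bp reads per sample).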

The target in the next assay is ZNF721 DBD1 (Homo sapiens, UniProt Q8TF20-2 29-461). In short, it runs like this: as §1
Chain of ZNF721 DBD1 (Q8TF20 17-449): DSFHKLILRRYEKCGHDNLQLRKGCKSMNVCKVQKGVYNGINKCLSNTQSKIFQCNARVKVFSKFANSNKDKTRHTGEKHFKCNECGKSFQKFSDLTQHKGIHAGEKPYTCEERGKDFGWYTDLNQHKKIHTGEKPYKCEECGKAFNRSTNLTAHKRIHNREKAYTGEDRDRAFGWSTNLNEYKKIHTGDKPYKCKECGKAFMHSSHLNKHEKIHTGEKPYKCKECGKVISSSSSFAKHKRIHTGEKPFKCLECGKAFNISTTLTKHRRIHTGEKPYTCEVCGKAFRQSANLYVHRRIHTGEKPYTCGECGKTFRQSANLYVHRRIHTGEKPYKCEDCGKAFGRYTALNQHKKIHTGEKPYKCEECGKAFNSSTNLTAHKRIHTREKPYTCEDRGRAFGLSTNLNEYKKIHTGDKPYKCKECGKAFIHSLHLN
The target of another assay is ZNF721 DBD2 (Homo sapiens, UniProt Q8TF20-2 395-923). The method in brief: as §1
Chain of ZNF721 DBD2 (Q8TF20 383-911): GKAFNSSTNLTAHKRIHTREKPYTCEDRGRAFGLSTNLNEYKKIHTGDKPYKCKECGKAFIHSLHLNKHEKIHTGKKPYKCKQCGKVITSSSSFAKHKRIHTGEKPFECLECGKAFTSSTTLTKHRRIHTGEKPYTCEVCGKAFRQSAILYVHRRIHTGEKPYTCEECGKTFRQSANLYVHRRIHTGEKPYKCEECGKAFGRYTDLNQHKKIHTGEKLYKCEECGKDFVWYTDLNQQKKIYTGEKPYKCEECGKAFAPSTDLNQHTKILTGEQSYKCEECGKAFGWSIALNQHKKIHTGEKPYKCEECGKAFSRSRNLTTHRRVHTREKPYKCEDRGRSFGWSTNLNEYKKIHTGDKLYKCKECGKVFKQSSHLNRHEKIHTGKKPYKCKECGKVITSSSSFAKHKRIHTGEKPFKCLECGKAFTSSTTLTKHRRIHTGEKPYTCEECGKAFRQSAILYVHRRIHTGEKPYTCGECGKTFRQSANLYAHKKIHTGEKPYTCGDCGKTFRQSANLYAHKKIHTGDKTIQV

Chain of ZNF721 full-length (Q8TF20 other isoform, or with tags, fused parts or gaps): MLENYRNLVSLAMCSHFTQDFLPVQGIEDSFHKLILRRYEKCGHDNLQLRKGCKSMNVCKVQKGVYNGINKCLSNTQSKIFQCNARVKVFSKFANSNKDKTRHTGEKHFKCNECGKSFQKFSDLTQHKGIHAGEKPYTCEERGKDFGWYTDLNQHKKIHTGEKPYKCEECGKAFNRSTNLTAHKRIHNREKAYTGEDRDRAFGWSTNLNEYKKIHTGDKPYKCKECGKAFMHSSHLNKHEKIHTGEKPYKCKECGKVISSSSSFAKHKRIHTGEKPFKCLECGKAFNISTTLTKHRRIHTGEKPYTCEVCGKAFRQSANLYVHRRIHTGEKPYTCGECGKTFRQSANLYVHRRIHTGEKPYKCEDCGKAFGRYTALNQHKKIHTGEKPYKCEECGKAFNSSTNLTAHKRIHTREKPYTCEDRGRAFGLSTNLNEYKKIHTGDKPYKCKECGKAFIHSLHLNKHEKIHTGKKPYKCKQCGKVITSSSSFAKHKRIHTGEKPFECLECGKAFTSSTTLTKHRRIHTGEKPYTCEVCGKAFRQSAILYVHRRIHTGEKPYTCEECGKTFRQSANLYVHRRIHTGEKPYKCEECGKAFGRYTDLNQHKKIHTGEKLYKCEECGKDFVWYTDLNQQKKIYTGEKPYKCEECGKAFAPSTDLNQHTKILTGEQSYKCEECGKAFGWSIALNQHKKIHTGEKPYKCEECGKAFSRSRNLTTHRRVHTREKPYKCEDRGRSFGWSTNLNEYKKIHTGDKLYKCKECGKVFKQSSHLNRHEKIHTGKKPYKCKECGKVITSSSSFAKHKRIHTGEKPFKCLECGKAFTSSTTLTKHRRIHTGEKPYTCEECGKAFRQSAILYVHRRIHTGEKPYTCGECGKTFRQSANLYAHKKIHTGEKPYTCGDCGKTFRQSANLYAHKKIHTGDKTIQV

Turning to GCCCACCCCC, the binding signal is 0.215 relative 10-mer count in the assay with ZNF721 full-length, 0.00876 relative 10-mer count in the assay with ZNF721 DBD1 and 0.00779 relative 10-mer count with ZNF721 DBD2.

On to CCCACCACCC, for which the binding signal came to 0.562 relative 10-mer count in the assay with ZNF721 full-length, 0.0272 relative 10-mer count with ZNF721 DBD1 and 0.00635 relative 10-mer count in the assay with ZNF721 DBD2.

CCCCCCTCCC: the binding signal was determined as 0.304 relative 10-mer count with ZNF721 full-length, 0.0139 relative 10-mer count with ZNF721 DBD1 and 0.00372 relative 10-mer count with ZNF721 DBD2.

Consider ACCCCATCCC, for which the binding signal in the assay with ZNF721 full-length stood at 0.102 relative 10-mer count; in the assay with ZNF721 DBD1 it was 0.00367 relative 10-mer count; with ZNF721 DBD2, 0.0024 relative 10-mer count.

Regarding CCCCCTCCTC, the binding signal with ZNF721 full-length worked out at 0.116 relative 10-mer count; in the assay with ZNF721 DBD1, 0.00459 relative 10-mer count; with ZNF721 DBD2, 0.00395 relative 10-mer count.

In the case of CGCTTCATAC, the binding signal was 0.265 relative 10-mer count with ZNF721 full-length, 0.363 relative 10-mer count with ZNF721 DBD1 and 0.0012 relative 10-mer count with ZNF721 DBD2.

With ACCACCCGCC, the binding signal with ZNF721 full-length worked out at 0.125 relative 10-mer count; with ZNF721 DBD1 it was 0.00445 relative 10-mer count; with ZNF721 DBD2, 0.00312 relative 10-mer count.

Take CCACCGCCAC: the binding signal in the assay with ZNF721 full-length turned out to be 0.12 relative 10-mer count; with ZNF721 DBD1, 0.00394 relative 10-mer count; in the assay with ZNF721 DBD2, 0.00599 relative 10-mer count.

On to CCCTACCCCC, for which the binding signal with ZNF721 full-length was 0.153 relative 10-mer count; with ZNF721 DBD1 it was 0.0083 relative 10-mer count; with ZNF721 DBD2, 0.00587 relative 10-mer count.

For the sequence CCCTCCACCA, the binding signal turned out to be 0.109 relative 10-mer count in the assay with ZNF721 full-length, 0.00436 relative 10-mer count with ZNF721 DBD1 and 0.00659 relative 10-mer count with ZNF721 DBD2.

Turning to CCACGCCCAC, the binding signal in the assay with ZNF721 full-length was determined as 0.102 relative 10-mer count; with ZNF721 DBD1 it was 0.00514 relative 10-mer count; in the assay with ZNF721 DBD2 it was 0.00431 relative 10-mer count.

In the case of CCCACCCGCA, the binding signal in the assay with ZNF721 full-length is 0.109 relative 10-mer count; in the assay with ZNF721 DBD1, 0.00316 relative 10-mer count; in the assay with ZNF721 DBD2, 0.00563 relative 10-mer count.

Take CCCCTCCGCC: the binding signal came out at 0.167 relative 10-mer count with ZNF721 full-length, 0.00766 relative 10-mer count with ZNF721 DBD1 and 0.003 relative 10-mer count with ZNF721 DBD2.

On to CCCACCCTCA, for which the binding signal worked out at 0.114 relative 10-mer count with ZNF721 full-length, 0.00573 relative 10-mer count in the assay with ZNF721 DBD1 and 0.00971 relative 10-mer count in the assay with ZNF721 DBD2.

As for CCACCACGCC, the binding signal with ZNF721 full-length came out at 0.105 relative 10-mer count; with ZNF721 DBD1, 0.00316 relative 10-mer count; with ZNF721 DBD2 it was 0.00587 relative 10-mer count.

Consider CCCCACCCAA, for which the binding signal turned out to be 0.134 relative 10-mer count with ZNF721 full-length, 0.00431 relative 10-mer count with ZNF721 DBD1 and 0.00491 relative 10-mer count with ZNF721 DBD2.

Regarding CGCCCCCCTC, the figures for the binding signal in the assay with ZNF721 full-length, with ZNF721 DBD1 and with ZNF721 DBD2 were 0.116 relative 10-mer count, 0.00422 relative 10-mer count and 0.00204 relative 10-mer count, respectively.

In the case of CACCCCAACC, the binding signal with ZNF721 full-length is 0.142 relative 10-mer count; in the assay with ZNF721 DBD1, 0.0061 relative 10-mer count; with ZNF721 DBD2, 0.00407 relative 10-mer count.

On to CCCTCCTCCC, for which the binding signal with ZNF721 full-length is 0.179 relative 10-mer count; with ZNF721 DBD1, 0.00927 relative 10-mer count; with ZNF721 DBD2, 0.00479 relative 10-mer count.

In the case of CCCCCCAACC, the figures for the binding signal in the assay with ZNF721 full-length, with ZNF721 DBD1 and with ZNF721 DBD2 were 0.194 relative 10-mer count, 0.00651 relative 10-mer count and 0.00707 relative 10-mer count, respectively.

AAGCGTACCC: the binding signal amounted to 0.208 relative 10-mer count with ZNF721 full-length, 0.104 relative 10-mer count in the assay with ZNF721 DBD1 and 0.0138 relative 10-mer count in the assay with ZNF721 DBD2.

CCACCCTCCC: the binding signal in the assay with ZNF721 full-length came to 0.246 relative 10-mer count; in the assay with ZNF721 DBD1 it was 0.0111 relative 10-mer count; with ZNF721 DBD2, 0.00467 relative 10-mer count.

As to AAAAGCTATC, the binding signal in the assay with ZNF721 full-length was found to be 0.233 relative 10-mer count; with ZNF721 DBD1, 0.129 relative 10-mer count; with ZNF721 DBD2 it was 0.00168 relative 10-mer count.

GCCCCACCGC: the binding signal with ZNF721 full-length was found to be 0.104 relative 10-mer count; with ZNF721 DBD1, 0.00271 relative 10-mer count; with ZNF721 DBD2 it was 0.00407 relative 10-mer count.

For ACCCCCAACC, the binding signal worked out at 0.12 relative 10-mer count in the assay with ZNF721 full-length, 0.00468 relative 10-mer count in the assay with ZNF721 DBD1 and 0.00479 relative 10-mer count with ZNF721 DBD2.

In the case of CCCCCACCCG, the binding signal with ZNF721 full-length turned out to be 0.174 relative 10-mer count; with ZNF721 DBD1, 0.00587 relative 10-mer count; in the assay with ZNF721 DBD2, 0.00384 relative 10-mer count.

Take CCCAAACCCC: the binding signal with ZNF721 full-length came to 0.109 relative 10-mer count; with ZNF721 DBD1, 0.00298 relative 10-mer count; in the assay with ZNF721 DBD2 it was 0.00168 relative 10-mer count.
